Test results taken from article PMC5540273 (PLoS ONE, 2017).

Tests used:
Settings in all cases: concentration: 1 μM, replicates: in singlicate; n = 1
[1] = tested on: CHEK1
[2] = tested on: CHEK2
[3] = tested on: CIT
[4] = tested on: CLK1
[5] = tested on: CLK2
[6] = tested on: CLK3
[7] = tested on: CLK4
[8] = tested on: CSF1R-autoinhibited
[9] = tested on: CSF1R
[10] = tested on: CSK
[11] = tested on: CSNK1A1L
[12] = tested on: CSNK1A1
[13] = tested on: CSNK1D
[14] = tested on: CSNK1E
[15] = tested on: CSNK1G1
[16] = tested on: CSNK1G2
[17] = tested on: CSNK1G3
[18] = tested on: CSNK2A1
[19] = tested on: CSNK2A2
[20] = tested on: T1, CTK
T1 construct: gene MATK
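Further: KINOMEscan kinase panel screen.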

SMILES	%Inh [1]	%Inh [2]	%Inh [3]	%Inh [4]	%Inh [5]	%Inh [6]	%Inh [7]	%Inh [8]	%Inh [9]	%Inh [10]	%Inh [11]	%Inh [12]	%Inh [13]	%Inh [14]	%Inh [15]	%Inh [16]	%Inh [17]	%Inh [18]	%Inh [19]	%Inh [20]
Cn1ccc2ncnc(Oc3ccc(NC(=O)Nc4ccncc4)c(Cl)c3)c21	0%	20%	18%	0%	0%	0%	21%	0%	0%	0%	0%	0%	0%	0%	0%	0%	0%	0%	0%	0%
Cc1c2ccc(N(C)c3ccnc(Nc4cccc(S(N)(=O)=O)c4)n3)cc2nn1Cc1ccccc1.Cl.Cl [GW787226]	0%	8%	6%	0%	12%	0%	0%	64%	100%	9%	0%	15%	0%	0%	0%	0%	0%	0%	1%	26%
CCCCCc1nc2c(N)ncnc2n1CCCCC [SKF-97255]	0%	0%	9%	24%	14%	3%	17%	0%	17%	0%	0%	14%	0%	3%	0%	0%	6%	0%	28%	0%
NCC(NC(=O)c1cc(-c2cn[nH]c2)c(-c2ccnc3[nH]ccc23)s1)c1ccccc1.O=C(O)C(F)(F)F.O=C(O)C(F)(F)F (stereo not drawn) [GSK1325775]	37%	86%	96.6%	74%	68%	70%	66%	0%	26%	10%	87%	93.3%	91.9%	99.4%	55%	90%	81%	15%	33%	0%
Cc1nnc(-c2ccc3ncc(-c4ccc(S(C)=O)cc4)n3c2)o1 (stereo not drawn)	0%	0%	38%	0%	0%	0%	0%	7%	17%	0%	9%	7%	0%	0%	24%	5%	0%	0%	18%	27%
O=c1cc(N2CCOCC2)nc2n(Cc3cccc(F)c3)ccn12 [GSK2297430]	0%	0%	26%	33%	0%	30%	45%	0%	0%	0%	18%	20%	15%	35%	9%	1%	13%	0%	0%	0%
Cc1c(Cn2c(C)nn3c(=O)cc(N4CCOC(C)C4)nc23)cccc1C(F)(F)F (stereo not drawn) [GSK2344444]	10%	0%	9%	29%	0%	0%	13%	0%	0%	0%	0%	0%	0%	0%	0%	0%	18%	12%	9%	2%
CN(C(=O)c1ccc(-c2cc(-c3c[nH]nc3-c3ccccn3)ccn2)cc1)C1CCOCC1 [GW810083]	0%	12%	5%	23%	0%	0%	0%	31%	20%	0%	8%	37%	29%	42%	5%	0%	0%	0%	0%	5%
c1ccc(-c2n[nH]cc2-c2ccnc3ccccc23)nc1 [GW271431]	5%	0%	41%	28%	7%	55%	20%	11%	6%	0%	19%	38%	60%	69%	20%	0%	24%	0%	23%	0%
CC(C)Oc1ccc2c(-c3ccnc(Nc4ccc(N5CCN(C)CC5)cc4)n3)cnn2n1 [GW696155]	0%	67%	98.7%	97%	96.8%	1%	93.7%	58%	65%	34%	0%	46%	37%	28%	28%	0%	19%	94.6%	98.9%	0%
Cl.Oc1cccc(Nc2ccnc3cc(-c4ccncc4)ccc23)c1 [GW494601]	0%	42%	68%	9%	0%	0%	33%	41%	91.9%	65%	42%	55%	28%	45%	40%	0%	22%	0%	0%	0%
c1ccc(-c2cc(-c3c[nH]nc3-c3ccccn3)ccn2)cc1 [GW576604]	0%	6%	27%	5%	12%	0%	11%	26%	0%	0%	0%	0%	38%	15%	0%	1%	3%	0%	15%	0%
O=C(Nc1cccc(-c2nn3ncccc3c2-c2ccnc(Nc3cccc(C(F)(F)F)c3)n2)c1)c1c(F)cccc1F [GSK299495]	5%	0%	0%	18%	100%	0%	25%	8%	98.1%	88%	24%	0%	12%	82%	0%	0%	18%	0%	0%	0%
CSc1ccc(-c2cc3ncnc(SCC(=O)O)c3s2)cc1	0%	2%	1%	0%	0%	0%	0%	17%	18%	0%	11%	21%	0%	0%	1%	0%	0%	22%	17%	14%
Cl.Nc1ncnc2occ(-c3ccc(NC(=O)Nc4cc(C(F)(F)F)ccc4F)cc3)c12 [SB-707548]	6%	45%	82%	69%	11%	13%	69%	90.7%	99.9%	20%	11%	10%	32%	25%	16%	0%	32%	0%	0%	4%
